Measurements taken from ChEMBL document CHEMBL3988442, “University of Dundee, Small-Polar-MMV Screening Library” (2021).

Key:
[1] = molecular target: T1, Aspartate--tRNA(Asp/Asn) ligase (Mycobacterium tuberculosis (strain ATCC 25618 / H37Rv)) (UniProt P9WFW3); assay: Assay for Asp RNA synthetase-1 from Mycobacterium tuberculosis; type: functional; design: scale not given: direction of the effect not stated beside the values; details: 30 µM; also: in the data most compounds retested in dose-response had high values
T1 sequence (whole entry): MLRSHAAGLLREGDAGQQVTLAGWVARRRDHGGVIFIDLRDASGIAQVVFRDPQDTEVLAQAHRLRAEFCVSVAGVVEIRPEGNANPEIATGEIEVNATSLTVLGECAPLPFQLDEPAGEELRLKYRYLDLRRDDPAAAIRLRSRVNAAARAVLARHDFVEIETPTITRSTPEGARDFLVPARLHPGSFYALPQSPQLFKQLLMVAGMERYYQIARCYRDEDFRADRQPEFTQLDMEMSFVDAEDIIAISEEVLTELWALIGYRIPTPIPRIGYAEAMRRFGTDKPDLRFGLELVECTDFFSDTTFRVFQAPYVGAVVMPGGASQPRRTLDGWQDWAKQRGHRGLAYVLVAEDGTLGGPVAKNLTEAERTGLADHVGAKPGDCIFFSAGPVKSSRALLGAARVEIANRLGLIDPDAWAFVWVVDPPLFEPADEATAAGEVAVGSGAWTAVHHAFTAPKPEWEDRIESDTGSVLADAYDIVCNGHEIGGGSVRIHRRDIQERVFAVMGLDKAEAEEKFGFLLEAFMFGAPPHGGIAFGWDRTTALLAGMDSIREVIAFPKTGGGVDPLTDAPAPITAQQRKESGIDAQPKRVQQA

[2] = molecular target: Shiga toxin 2 (Escherichia coli O157:H7) (UniProt P09385+P09386); assay: E. coli 0.157:H7 Shiga Toxin SOP - stx2 screening assay; type: functional; design: scale not given: direction of the effect not stated beside the values; details: 30 µM

Row | Structure (SMILES) | Percent Effect [1] | Percent Effect [2]
1 | Cc1ccc(C(=O)NC2CCN(Cc3noc(CC(C)C)n3)CC2)s1 | 7.55% | -63.2%
2 | CCc1nc(CN2CCCN(C(=O)CCSC)CC2)cs1 | -2.35% | -65.7%
3 | CCNS(=O)(=O)c1ccc(C)c(C(=O)N(C)Cc2ccco2)c1 | 2.92% | 0.315%
4 | CN(Cc1ccccc1)C(=O)c1nc(S(C)(=O)=O)n2ccccc12 | -4.08% | 20.9%
5 | O=C(CCOc1ccc(Cl)cc1)N1CCN(c2cnccn2)CC1 | 0.879% | -12.7%
6 | CC1CCCN(C(=O)CCc2cccnc2)C1 (centres undefined) | -4.28% | -0.0678%
7 | COc1ccc(C(=O)N2C[C@@H](CN3CCOCC3)[C@@H](CO)C2)c(C)c1 | -0.54% | 2.18%
8 | Cc1cccc(NC2CCN(C(=O)Nc3cc(C)on3)CC2)n1 | -5.71% | -63.5%
9 | CNC(=O)c1cc2c(nc1NC(C)C)CCN(C(=O)NC(C)C)CC2 | -2.07% | 0.412%
10 | N#CC1(C(=O)Nc2ccc(OC(F)F)cc2)CCCC1 | 3.4% | -2.03%
11 | CCc1nnsc1C(=O)NCCn1nc2ccccn2c1=O | -6.91% | -19.6%
12 | Cn1c(C2CC2)nc2c1CCN(CCS(=O)(=O)c1ccccc1)C2 | -5.83% | 6.27%
13 | CCS(=O)(=O)N(C)CC(=O)Nc1ccc(Br)cn1 | -2.34% | -12.9%
14 | COC1CCN(C(=O)CCc2c(C)nc3ccnn3c2C)CC1 | -6.77% | 21%
15 | CCCC1CCCN(Cc2csc(-c3cnn(C)c3)n2)CC1 (centres undefined) | -1.75% | 20.9%
16 | CS(=O)(=O)c1ccc(OCCNCc2ccc(F)cc2F)cc1 | 4.17% | -84.6%
17 | Cc1cc(C)n(CC2CCCN2CCCS(N)(=O)=O)n1 (centres undefined) | -0.589% | -25.1%
